Results as given in PubChem BioAssay.
The source made the active and inactive calls.

Legend:
[1] = system: Plasmodium falciparum Sir2 (PF13_0152, Sir2A); assay: Plasmodium falciparum Sir2A binding compounds – biochemical, small-molecule microarray, 635 nm fluorescence, primary screen (AID 1098); settings: fluorescence 635 nm, higher = more signal;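 further: score merges spot fluorescence intensity with its signal-to-noise ratio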
[2] = probe aDKK1 binding to arrayed compounds – biochemical, biotinylated probe, 635/667 nm fluorescence, primary screen (AID 1099); settings: small-molecule microarray, higher = more signal;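 further: score merges 667nm spot fluorescence with signal to noise across triplicate slides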
[3] = probe aCHRDL2 binding to arrayed compounds – biochemical, biotinylated probe, 635/667 nm fluorescence, primary screen (AID 1100); settings: small-molecule microarray, higher = more signal
[4] = change in splice reporter luminescence, either direction, cell-based, HEK293, spliceosome inhibition project, primary screen (AID 1101); settings: HEK293 splicing luciferase reporter, 24 h, higher = more signal, called active from +8 up or from −8 down;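 further: HEK293 cells carrying a splicing-competent luciferase reporter gene; test concentration not given here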
[5] = biological target: Fibroblast growth factor 10 (Homo sapiens) (UniProt O15520); assay: compounds binding fibroblast growth factor 10 – biochemical, small-molecule microarray, 635 nm fluorescence, primary screen (AID 1102); settings: FGF10 binding, fluorescence 635 nm, higher = more signal
Chain of Fibroblast growth factor 10 (Homo sapiens) (O15520 whole entry, looked up): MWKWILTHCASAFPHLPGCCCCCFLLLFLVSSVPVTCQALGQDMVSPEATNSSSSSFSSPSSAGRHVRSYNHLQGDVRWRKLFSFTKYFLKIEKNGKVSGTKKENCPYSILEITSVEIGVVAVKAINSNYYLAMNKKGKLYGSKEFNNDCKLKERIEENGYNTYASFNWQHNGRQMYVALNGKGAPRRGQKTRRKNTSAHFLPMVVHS

[6] = system: glycogen synthase kinase-3 (GSK3A per assay name; protocol says GSK3B); assay: compounds binding glycogen synthase kinase-3 – biochemical, small-molecule microarray, 635 nm fluorescence, GSK3A, primary screen (AID 1103); settings: fluorescence 635 nm, higher = more signal; further: the record names both GSK3A and GSK3B
[7] = biological target: Epidermal growth factor receptor (Homo sapiens) (UniProt P00533); assay: compounds binding epidermal growth factor receptor – biochemical, small-molecule microarray, 635 nm fluorescence, primary screen (AID 1104); settings: EGFR binding, higher = more signal;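 further: score merges 667 nm emission intensity with spot signal to noise over triplicate slides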
Chain of Epidermal growth factor receptor (Homo sapiens) (P00533 whole entry, looked up): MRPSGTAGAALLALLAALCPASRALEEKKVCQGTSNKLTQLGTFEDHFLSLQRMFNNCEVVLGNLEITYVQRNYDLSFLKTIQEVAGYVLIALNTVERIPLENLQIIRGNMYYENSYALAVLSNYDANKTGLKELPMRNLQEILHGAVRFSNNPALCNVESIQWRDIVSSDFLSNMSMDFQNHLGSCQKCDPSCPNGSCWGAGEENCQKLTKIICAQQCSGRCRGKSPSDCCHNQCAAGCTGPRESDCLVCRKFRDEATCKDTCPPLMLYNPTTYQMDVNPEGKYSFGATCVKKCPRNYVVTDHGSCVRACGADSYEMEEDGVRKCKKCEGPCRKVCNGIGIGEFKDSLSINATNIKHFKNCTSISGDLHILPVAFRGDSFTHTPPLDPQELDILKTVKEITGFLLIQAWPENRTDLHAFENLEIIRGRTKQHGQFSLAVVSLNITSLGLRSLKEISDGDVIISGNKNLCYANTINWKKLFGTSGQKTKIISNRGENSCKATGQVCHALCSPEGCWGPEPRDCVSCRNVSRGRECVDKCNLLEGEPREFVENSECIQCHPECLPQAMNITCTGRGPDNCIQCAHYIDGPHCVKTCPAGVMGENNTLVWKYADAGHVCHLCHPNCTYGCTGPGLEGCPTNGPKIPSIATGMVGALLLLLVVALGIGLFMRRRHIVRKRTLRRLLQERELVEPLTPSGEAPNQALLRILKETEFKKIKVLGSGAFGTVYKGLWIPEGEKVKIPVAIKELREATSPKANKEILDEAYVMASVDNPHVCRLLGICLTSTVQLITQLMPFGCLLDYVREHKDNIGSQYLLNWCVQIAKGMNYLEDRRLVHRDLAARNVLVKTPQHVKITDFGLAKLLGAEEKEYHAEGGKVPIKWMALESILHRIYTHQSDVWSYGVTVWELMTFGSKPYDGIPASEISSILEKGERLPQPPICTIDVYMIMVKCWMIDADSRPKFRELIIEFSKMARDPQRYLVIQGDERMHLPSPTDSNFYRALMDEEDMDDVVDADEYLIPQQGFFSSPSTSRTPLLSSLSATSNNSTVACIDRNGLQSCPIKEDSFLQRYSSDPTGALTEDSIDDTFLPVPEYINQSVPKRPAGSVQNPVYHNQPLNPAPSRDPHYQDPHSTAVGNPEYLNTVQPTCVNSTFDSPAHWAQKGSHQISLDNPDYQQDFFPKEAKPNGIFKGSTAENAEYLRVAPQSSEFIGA

[8] = biological target: Follistatin-related protein 3 (Homo sapiens) (UniProt O95633); assay: compounds binding follistatin-related protein 3 – biochemical, small-molecule microarray, 635 nm fluorescence, primary screen (AID 1105); settings: FSTL3 binding, higher = more signal;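 further: score merges emission near 667 nm and signal to noise per printed spot across three slides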
Chain of Follistatin-related protein 3 (Homo sapiens) (O95633 whole entry, looked up): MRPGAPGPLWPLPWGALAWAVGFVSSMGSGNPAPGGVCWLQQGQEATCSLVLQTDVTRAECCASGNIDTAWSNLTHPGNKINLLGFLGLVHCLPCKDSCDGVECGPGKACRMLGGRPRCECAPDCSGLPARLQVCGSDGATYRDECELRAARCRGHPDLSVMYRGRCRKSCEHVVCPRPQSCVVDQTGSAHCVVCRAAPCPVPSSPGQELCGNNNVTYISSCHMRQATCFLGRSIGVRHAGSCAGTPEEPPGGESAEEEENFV

[9] = biological target: Dickkopf-related protein 1 (Homo sapiens) (UniProt O94907); assay: small molecules binding DKK1 protein – biochemical, small-molecule microarray, 635 nm fluorescence scan, primary screen (AID 1106); settings: higher = more signal;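 further: score merges emission near 667 nm with signal to noise over three replicate slides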
Chain of Dickkopf-related protein 1 (Homo sapiens) (O94907 whole entry, looked up): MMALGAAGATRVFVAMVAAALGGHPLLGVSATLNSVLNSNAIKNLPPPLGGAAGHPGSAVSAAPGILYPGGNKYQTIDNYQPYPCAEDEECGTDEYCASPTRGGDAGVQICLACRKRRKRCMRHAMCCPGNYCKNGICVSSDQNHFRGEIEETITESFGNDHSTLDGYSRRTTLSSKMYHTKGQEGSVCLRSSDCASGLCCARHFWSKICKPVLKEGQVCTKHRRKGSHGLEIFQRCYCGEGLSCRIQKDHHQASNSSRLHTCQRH

[10] = system: Inhibin beta A chain (activin A); assay: small molecules binding activin A – biochemical, small-molecule microarray, 635 nm fluorescence scan, primary screen (AID 1107); settings: INHBA, higher = more signal;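 further: mouse activin A protein probed at 4.33 µg/mL on printed slides; score merges bound-protein fluorescence near 667 nm with spot signal-to-noise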
[11] = system: Human papillomavirus type 1a protein E7 (residues 44-93); assay: small molecules binding HPV E7 44-93 – biochemical, small-molecule microarray, residues 44-93, 635 nm fluorescence, primary screen (AID 1108); settings: fluorescence 635 nm, higher = more signal;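 further: E7 fragment applied at 1 µg/mL in TBST for 1 h at 4 C; score combines spot fluorescence with its signal to noise ratio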
[12] = hepatitis C replication reporter changes, two-sided – Huh7 cells, luciferase reporter, HCV replication inhibitor project, primary screen (AID 1109); settings: Huh7 HCV replicon luciferase reporter, 48 h; higher = more signal;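 further: huh7 hepatoma cells harbouring a luciferase neomycin HCV replicon reporter; luciferase luminescence as measure of HCV replicon replication; test concentration not given here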
[13] = biological target: Left-right determination factor 2 (Homo sapiens) (UniProt O00292); assay: small molecules binding LEFTY2 protein – biochemical, small-molecule microarray, 635 nm fluorescence scan, primary screen (AID 1110); settings: higher = more signal
Chain of Left-right determination factor 2 (Homo sapiens) (O00292 whole entry, looked up): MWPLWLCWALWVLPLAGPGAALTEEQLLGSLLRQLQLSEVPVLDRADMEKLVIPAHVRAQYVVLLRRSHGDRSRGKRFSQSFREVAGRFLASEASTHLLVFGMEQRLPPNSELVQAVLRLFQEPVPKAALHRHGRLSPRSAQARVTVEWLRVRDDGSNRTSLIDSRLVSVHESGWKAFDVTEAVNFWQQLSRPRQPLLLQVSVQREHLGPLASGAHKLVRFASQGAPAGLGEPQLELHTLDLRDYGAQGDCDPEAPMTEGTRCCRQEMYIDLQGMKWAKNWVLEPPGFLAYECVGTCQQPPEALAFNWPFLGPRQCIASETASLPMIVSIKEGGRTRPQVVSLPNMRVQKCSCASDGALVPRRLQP

[14] = biological target: Calmodulin-1 (Homo sapiens) (UniProt P0DP23); assay: small molecules binding calmodulin-1 with EGTA – biochemical, small-molecule microarray, Cy5-labelled CALM1, profiling panel (AID 1111); settings: Cy5-CALM1 binding fluorescence, higher = more signal;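 further: labelled calmodulin applied in Tris saline Tween buffer holding calcium plus EGTA and DTT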
[15] = biological target: Calmodulin-1 (Homo sapiens) (UniProt P0DP23); assay: small molecules binding Ca-loaded calmodulin-1 – biochemical, small-molecule microarray, Cy5-labelled CALM1, plus calcium, artefact control for SMM control-protein annotation, profiling panel (AID 1112); settings: Cy5-CALM1 binding fluorescence, higher = more signal;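 further: score merges spot fluorescence with signal to noise from triplicate slides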
[16] = probe aWnt5a binding to arrayed compounds – biochemical, biotinylated probe, 635/667 nm fluorescence, primary screen (AID 1113); settings: small-molecule microarray, higher = more signal;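 further: score merges 667 nm fluorescence intensity with signal-to-noise per printed feature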
[17] = probe aShh binding to arrayed compounds – biochemical, biotinylated probe, 635/667 nm fluorescence, primary screen (AID 1114); settings: small-molecule microarray, higher = more signal;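 further: probe is biotin-labelled aShh protein from a stem cell growth factor screen; measures binding of labelled protein to compounds printed on the slide; score merges feature fluorescence at 667 nm with signal-to-noise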
[18] = probe aNog binding to arrayed compounds – biochemical, biotinylated probe, 635/667 nm fluorescence, primary screen (AID 1115); settings: small-molecule microarray, higher = more signal;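 further: probe is biotinylated aNog protein used at 0.15 µg/mL for 1 h at 4 C; z-score combines 667 nm fluorescence of each spot with its signal to noise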
[19] = biological target: Torsin-1A-interacting protein 1 (Homo sapiens) (UniProt Q5JTV8); assay: compound microarray binding of lysate hLAP1 – cell lysate, small-molecule microarray, COS7 lysate, 635/667 nm fluorescence, primary screen (AID 1116); settings: 635 nm fluorescence, higher = more signal
Chain of Torsin-1A-interacting protein 1 (Homo sapiens) (Q5JTV8 whole entry, looked up): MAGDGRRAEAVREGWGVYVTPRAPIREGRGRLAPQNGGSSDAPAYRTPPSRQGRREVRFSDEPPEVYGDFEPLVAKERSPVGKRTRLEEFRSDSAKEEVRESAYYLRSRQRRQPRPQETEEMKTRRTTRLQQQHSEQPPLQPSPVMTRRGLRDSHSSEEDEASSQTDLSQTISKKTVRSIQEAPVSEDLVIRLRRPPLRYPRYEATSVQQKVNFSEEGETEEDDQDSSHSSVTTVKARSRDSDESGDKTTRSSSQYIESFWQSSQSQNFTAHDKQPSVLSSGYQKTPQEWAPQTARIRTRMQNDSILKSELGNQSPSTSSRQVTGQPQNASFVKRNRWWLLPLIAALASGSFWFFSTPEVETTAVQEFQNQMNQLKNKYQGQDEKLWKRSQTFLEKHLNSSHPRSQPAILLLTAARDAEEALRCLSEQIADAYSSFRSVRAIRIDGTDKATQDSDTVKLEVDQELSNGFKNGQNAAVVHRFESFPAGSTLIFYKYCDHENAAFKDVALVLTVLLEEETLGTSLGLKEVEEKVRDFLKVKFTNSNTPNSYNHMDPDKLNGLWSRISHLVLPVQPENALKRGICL

[20] = biological target: Alpha-bungarotoxin (Bungarus multicinctus) (UniProt P60615); assay: compounds binding labelled alpha-BTX control protein – biochemical, small-molecule microarray, Alexa647 label, 635/667 nm fluorescence, artefact control for SMM control protein annotation, profiling panel (AID 1117); settings: alpha-BTX-A647 binding fluorescence, higher = more signal
Chain of Alpha-bungarotoxin (Bungarus multicinctus) (P60615 whole entry, looked up): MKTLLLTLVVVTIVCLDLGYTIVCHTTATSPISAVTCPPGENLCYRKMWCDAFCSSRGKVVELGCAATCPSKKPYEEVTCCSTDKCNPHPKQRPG

| Compound | composite z-score [1] | composite z-score [2] | composite z-score [3] | z-score [4] | composite z-score [5] | composite z-score [6] | composite z-score [7] | composite z-score [8] | composite z-score [9] | composite z-score [10] | composite z-score [11] | z-score [12] | composite z-score [13] | composite z-score [14] | composite z-score [15] | composite z-score [16] | composite z-score [17] | composite z-score [18] | composite z-score [19] | composite z-score [20] |
| --- | --- | --- | --- | --- | --- | --- | --- | --- | --- | --- | --- | --- | --- | --- | --- | --- | --- | --- | --- | --- |
| CC(C)CON=C1C[C@@H](O)[C@@H](O)[C@@H]2[C@@H]3C(=O)N(c4ccc(F)cc4F)C(=O)[C@@H]3CC[C@H]12 | 0.256 | -0.212 | -0.509 | -0.972 (inactive) | 0.553 | 0.458 | 0.59 | 0.986 | 0.671 | -0.253 | 1.38 | -0.666 | 0.923 | 0.0597 | -0.809 | -0.0735 | -0.0169 | 0.106 | 0.272 | 0.198 |
| CCOC(=O)[C@H](CC(C)C)NC(=O)CCC1CC(OC(=O)NCCc2ccc(F)cc2)CC2(CCCC(COC(=O)NCCOc3ccccc3)O2)O1 (stereo not given in full) | 1.4 | -0.0843 | -0.545 | 0.119 (inactive) | 0.989 | 0.508 | 0.672 | 1.1 | 1.52 | -0.0219 | 1.36 | -0.972 | 1.16 | 1.02 | -0.129 | -0.15 | -0.13 | -0.0965 | 0.531 | 0.947 |
| CCc1cc2c(nc1CC)CCN(CCC(C)=NOC[C@H]1O[C@H](c3ccccc3)C=C[C@@H]1Oc1ccc(OC)cc1)C2 | 0.507 | 0.46 | 0.0691 | -1.47 (inactive) | -0.344 | -0.26 | -0.0924 | -0.0668 | -0.159 | 0.813 | 0.371 | -3.16 | -0.0061 | -0.112 | 0.366 | -0.0944 | 0.0639 | -0.0065 | 0.76 | 0.292 |
| CO[C@H]1COC(=O)[C@H](C)NC(=O)CC=C[C@@H](C)[C@H](OC)COC(=O)[C@@H](OCc2ccccc2)C=C[C@@H]1C | 0.68 | -0.747 | -1.33 | -0.00187 (inactive) | 0.0389 | 0.362 | 0.475 | 0.492 | 0.834 | 1.34 | -0.112 | -0.339 | 0.591 | -0.306 | -1.32 | -0.233 | -0.279 | 0.0021 | 0.129 | -0.233 |
| Cc1ccc(S(=O)(=O)N[C@H]2COC(=O)CC=C[C@H](C)[C@@H](NS(=O)(=O)c3ccc(C)cc3)COC(=O)CC=C[C@@H]2C)cc1 | -0.0784 | -0.217 | -0.588 | 0.647 (inactive) | 0.925 | 0.607 | 0.364 | 0.577 | 0.486 | -0.136 | 0.584 | -0.622 | 0.518 | -0.324 | -0.6 | -0.351 | -0.476 | -0.0381 | -0.129 | 0.149 |
| CCOC(=O)[C@H](CC(C)C)NC(=O)CCC1CC(OC(=O)NCc2cccc3ccccc23)CC2(CCCC(COC(=O)NCCC(C)C)O2)O1 (stereo not given in full) | 1.49 | -0.203 | -0.196 | -2.95 (inactive) | 0.335 | -0.229 | 0.59 | 0.728 | 0.418 | 0.203 | 0.15 | 0.502 | 0.443 | 0.18 | -0.703 | -0.0529 | -0.182 | -0.32 | 0.165 | 0.503 |
